In PubChem BioAssay AID2058 (Sanford-Burnham Center for Chemical Genomics, 2009) one finds inhibition data, which are given here for 57 compounds.

Molecules are shown by their SMILES. Out of some 290,000 compounds screened, about 150 (0.052%) were called active.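 Rule for the calls: active = inhibition of at least 50% with at least 30 cells and total cytoplasm GFP at most 10,000,000; inconclusive = under 30 cells or total GFP of 10,000,000 plus; inactive = the rest.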 What follows is part of a selection rich in actives, with near analogues and random picks from the rest. Entries with a potency or affinity are not part of this list.

G-protein coupled receptor 35 (Homo sapiens), sequence (Q9HC97 whole entry, looked up): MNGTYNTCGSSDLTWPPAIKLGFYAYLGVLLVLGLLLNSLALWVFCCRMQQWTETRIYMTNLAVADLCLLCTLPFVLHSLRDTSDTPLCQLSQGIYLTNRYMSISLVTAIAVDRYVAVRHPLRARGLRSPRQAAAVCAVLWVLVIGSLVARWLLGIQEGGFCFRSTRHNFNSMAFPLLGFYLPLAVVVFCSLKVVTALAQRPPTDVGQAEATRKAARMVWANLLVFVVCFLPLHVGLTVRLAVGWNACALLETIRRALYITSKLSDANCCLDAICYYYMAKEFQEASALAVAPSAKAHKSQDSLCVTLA

The assay has as its target G-protein coupled receptor 35 (Homo sapiens) (UniProt Q9HC97). Put plainly: GPR35 antagonists blocking zaprinast-driven arrestin recruitment, primary screen, imaging, U2OS, beta-arrestin-GFP, zaprinast agonist (AID 2058). Conditions: U2OS GPR35 beta-arrestin-GFP translocation imaging, zaprinast antagonism; at 10 µM; hits give high values. In general terms: Arrestin recruitment assays detect the binding of arrestin to an activated receptor.
Take `O=C(Nc1ccc(C2=NCCN2)cc1)c1ccc(Cl)c(C(=O)Nc2ccc(C3=NCCN3)cc2)c1`: the inhibition was 13.7% (inactive).
Then `Cc1ccc2nc(/C(C#N)=C/c3ccc(O)c(O)c3)[nH]c2c1`, with -1.2% (inactive); and `O=C1CN(C(=O)N[C@@H](Cc2ccccc2)C(=O)N[C@@H](Cc2ccccc2)C(=O)O)c2ccccc2N1`, with 6.4% (inactive).
With `CCc1ccc(/C=C2/SC(=S)N(CCC(=O)Nc3ccc(C(=O)O)cc3)C2=O)cc1` the figure was -13.9% (inactive).
Consider `COc1ccc(/C=C2\OC(=S)N(C)C2=O)cc1`, for which the inhibition was 22.6% (inactive).
With `O=C(CCCN1C(=O)/C(=C\c2cccs2)SC1=S)Nc1ccc(C(=O)O)cc1` the figure was 13.3% (inactive); with `COc1cccc(N2C(=O)CC(NNC(=O)c3cccs3)C2=O)c1` (configuration not stated), -15.4% (inactive); with `Cc1ccc(-c2cccc(C(=O)NCCc3ccccc3)n2)c2ccccc12`, -3.7% (inactive).
In the case of `CC(C)S(=O)(=O)C1=NSC2=NC(=O)/C(=C\c3ccc(-c4cccc(C(=O)O)c4)o3)C(=N)N21`, the inhibition was -1.8% (inactive).
Then `O=Cc1[nH]c2ccccc2c1N(C(=O)CCl)c1ccccc1`, with -1.1% (inactive); and `O=C1C2C3C=CC(C3)C2C(=O)N1CCCCCCN1C(=O)C2C3C=CC(C3)C2C1=O` (configuration not stated), with -2% (inactive).
With `CCCC(=O)N1CCN(c2nc3c(OC)ccc(Cl)c3s2)CC1` the figure was 12.2% (inactive); with `O=C(Nc1ccc(N2CCOCC2)cc1)c1ccc([N+](=O)[O-])cc1`, 14.4% (inactive).
On to `CC(C)[C@H](Nc1ccc(S(=O)(=O)N2CCOCC2)cc1[N+](=O)[O-])C(=O)OCC(=O)N(C(C)C)C(C)C`, for which the inhibition was 11.5% (inactive).
As for `CC1Cc2ccccc2N1C(=O)CSc1nc(-c2ccccc2)cs1` (configuration not stated), the inhibition is -14.5% (inactive).
With `Nc1nonc1-n1nnc(C(=O)N/N=C/c2ccc(OCc3ccc(F)cc3)cc2)c1COc1ccccc1` the figure was 5.9% (inactive); with `COc1ccc(-c2cc3c(=O)n(CC(=O)NC4CCN(Cc5ccccc5)CC4)ncn3n2)cc1`, 19.6% (inactive); with `Cc1cc(C)cc(N=Cc2[nH]c3ccc(Br)c(Cl)c3c2O)c1`, 41% (inactive).
With `O=C(CSc1nnc(C2CCCCC2)o1)N1CCCCC1` the figure was 11.7% (inactive); with `CN1CC=C2C(C#N)=C(N)C(C#N)(C#N)[C@H](c3ccoc3)[C@H]2C1`, 74.6% (active); with `CCOc1ccc(NC(=S)N(CCN2CCOCC2)Cc2cc3cc4c(cc3[nH]c2=O)OCCO4)cc1`, 6.4% (inactive).
Then `CC(C)c1ccc[n+](-c2nc([O-])sc2C=O)c1`, with -8.7% (inactive); and `O=C(Nc1ccccc1F)C1CCCN(S(=O)(=O)c2ccc(-n3cnnn3)cc2)C1` (configuration not stated), with 7.9% (inactive); and `O=C1C=CC(=O)N1Cc1ccccc1`, with 4.8% (inactive).
In the case of `COc1ccc(NC(=O)COC(=O)C2CC(=O)N(c3ccc(C)cc3)C2)cc1` (configuration not stated), the inhibition was -10.1% (inactive).
With `Cn1cc(/C=C/C(=O)N2CCCC(C(=O)c3ccc(C(C)(C)C)cc3)C2)cn1` (configuration not stated) the figure was -6.4% (inactive); with `N=C1/C(=C\c2ccc(-c3cc(Cl)cc(Cl)c3)o2)C(=O)N=C2SC=C(c3ccccc3)N12`, -4.5% (inactive).
Then `Cc1ccc(-c2nc3ncccc3n2O)cc1`, with 2.4% (inactive).
With `CS(=O)(=O)N1N=C(c2ccc(Br)cc2)CC1c1ccc2c(c1)OCO2` (configuration not stated) the figure was 20.6% (inactive); with `Cc1cc(-c2nn(-c3ccccc3F)cc2CN2CCCC(CO)C2)c(C)s1` (configuration not stated), 19.6% (inactive); with `COc1ccc(/C=C2\CC/C(=C\c3ccc(OC)c(OC)c3)C2=O)cc1OC`, -1.3% (inactive).
Consider `COc1cccc(OC)c1OCc1cc(C2C3CCCC=C3C(C#N)=C(N)C2(C#N)C#N)c(C)cc1C` (configuration not stated), for which the inhibition was 7% (inactive).
Then `COc1cccc(/C=C2\SC(=S)N(CCC(=O)Nc3ccc(O)cc3)C2=O)c1`, with -4.8% (inactive); and `CC(C)(C=O)C1=CC(=O)c2ccccc2C1=O`, with 78.8% (active).
Then `COC(=O)c1[nH]c2cccc(C)c2c1NC(=O)CN1CCN(C(=O)c2ccco2)CC1`, with 21.8% (inactive); and `CCCN1CC=C2C(C#N)=C(N)C(C#N)(C#N)C(c3cccc(OC)c3OC)C2C1` (configuration not stated), with 101% (active); and `O=C1c2ccc([N+](=O)[O-])cc2NC(c2ccco2)N1/N=C/c1ccco1` (configuration not stated), with -4.6% (inactive).
With `COc1cc([N+](=O)[O-])cc(/C=C2/SC(=S)N(Cc3ccccc3)C2=O)c1O` the figure was 2.7% (inactive); with `CCCCC[C@H]1CN(CCCC)C(=O)[C@@H]1CC(=O)NCc1ccc(OC)cc1`, 8.5% (inactive); with `COc1cccc(NC(=O)NNC(=O)CCc2ccc(O)c(O)c2)c1`, 11.4% (inactive).
As to `CCCN1C(=O)/C(=C/c2c(N3CCNC(=O)C3CC(=O)OC)nc3c(C)cccn3c2=O)SC1=S` (configuration not stated), the inhibition is 12.4% (inactive).
Then `CCc1nnc(NC(=O)c2cc(S(=O)(=O)N3CCOCC3)ccc2N2CCCCC2)s1`, with 4.8% (inactive).
With `CC(C)NC(=O)/C(C#N)=C/c1ccc(N(C)C)o1` the figure was 19.2% (inactive); with `CC(C)N(CCc1ccncc1)C(=S)Nc1ccc(F)c(Cl)c1`, 4.6% (inactive); with `CCCCOc1ccc(C2C3CN(C(=O)OCC)CC=C3C(C#N)=C(N)C2(C#N)C#N)cc1OC` (configuration not stated), -1.9% (inactive).
`Cc1ccc(OC(C)C(=O)Nc2ccc(S(=O)(=O)Nc3nccs3)cc2)cc1` (configuration not stated): the inhibition was -8.6% (inactive).
Then `CC(=O)c1cc2c(cc1N/C(=N/S(=O)(=O)c1ccccc1)c1ccc(Cl)cc1)OCO2`, with 13.2% (inactive).
With `Cn1cc(/C=C/c2cc[n+](C)cc2)c2cc(Cl)ccc21` the figure was 54.7% (active).
Then `CC1=C(C(=O)Nc2ccccc2C(=O)N2CCC(C)CC2)SCCO1`, with -12.3% (inactive); and `CCOC(=O)CC1C(=O)NCCN1c1nc2c(C)cccn2c(=O)c1/C=C1\SC(=S)N(CC(C)C)C1=O` (configuration not stated), with 58.9% (active).
Take `CC(C(=O)NCc1ccco1)n1nc(-c2ccccc2)c2cc(Cl)ccc21` (configuration not stated): the inhibition was 7.1% (inactive).
Then `COc1ccc(N=C2S/C(=C\c3ccc(OC(C)C(=O)O)c(OC)c3)C(=O)N2CCc2c[nH]c3ccccc23)cc1` (configuration not stated), with -11.1% (inactive); and `O=S(=O)(Nc1ccc(O)c(NS(=O)(=O)c2ccccc2)c1)c1ccccc1`, with -5.8% (inactive).
With `COc1cc(/C=C2/SC(=S)N(Cc3ccccc3)C2=O)ccc1O` the figure was -5.7% (inactive).
For `CN(C(=O)COC(=O)c1ccccc1NC(=O)c1ccco1)C1CCS(=O)(=O)C1` (configuration not stated), the inhibition was 29.1% (inactive).
Then `Oc1ccccc1C1=NN(c2ccccc2)C(c2ccc(F)cc2)C1` (configuration not stated), with 1.5% (inactive); and `O=C(CN1C(=O)S/C(=C\c2ccc(C(=O)O)cc2)C1=O)Nc1ccccc1`, with -1.7% (inactive).

Broadly, the inhibition is the change of the read-out against control, counted positive when it falls.
